Laboratory results as given in PubChem BioAssay AID1159580 (chemical genetic matrix, 2015).
The campaign covered roughly 5,500 compounds. About 2,000 (36%) were called active. Another 18% or so got no clear call; they are omitted. No stated cut-off is given here; in the data, active means normalized growth mostly below about 0.91 (no sharp cut-off); inconclusive means no clear call, values can overlap the other calls; inactive means mostly above about 0.92. This is one part of the list.

Assay: chemical genetic growth profiling, strain panel (AID 1159580);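 further: tested at 20 µM; growth read once vehicle control cultures reached saturation at 30 °C; 1 = growth at the plate median or of vehicle wells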
Conditions: growth OD

Measured: normalized growth

CCOC(=O)OC(C)OC(=O)C1N2C(=O)C(NC(=O)[C@H](N)c3ccccc3)C2SC1(C)C (stereo not given in full)
inactive: S. cerevisiae deletion strains, locus YJR075W, strain HOC1, stronger effect = lower value 0.966 | S. cerevisiae deletion strains, locus YKL009W, strain mrt4, stronger effect = lower value 0.946 | S. cerevisiae deletion strains, locus YKL068W, stronger effect = lower value 0.98 | S. cerevisiae deletion strains, locus YKL085W, strain MDH1 (second series), stronger effect = lower value 0.989 | S. cerevisiae deletion strains, locus YKL085W, strain MDH1, stronger effect = lower value 0.989 | S. cerevisiae deletion strains, locus YKL160W, strain elf1, stronger effect = lower value 0.966 | S. cerevisiae deletion strains, locus YKL190W, strain CNB1, stronger effect = lower value 0.975 | S. cerevisiae deletion strains, locus YKR001C, strain vps1, stronger effect = lower value 0.98 | S. cerevisiae deletion strains, locus YKR026C, strain gcn3, stronger effect = lower value 1.01 | S. cerevisiae deletion strains, locus YKR091W, strain srl3, stronger effect = lower value 0.977 | S. cerevisiae deletion strains, locus YLL001W, strain dnm1, stronger effect = lower value 0.96 | S. cerevisiae deletion strains, locus YLL026W, stronger effect = lower value 0.998 | S. cerevisiae deletion strains, locus YLL041C, strain sdh2, stronger effect = lower value 0.983 | S. cerevisiae deletion strains, locus YLR027C, strain aat2, stronger effect = lower value 0.984 | S. cerevisiae deletion strains, locus YLR039C, strain RIC1, stronger effect = lower value 0.991 | S. cerevisiae deletion strains, locus YLR058C, strain SHM2, stronger effect = lower value 0.963 | S. cerevisiae deletion strains, locus YLR102C, strain apc9, stronger effect = lower value 0.987 | S. cerevisiae deletion strains, locus YLR113W, strain HOG1, stronger effect = lower value 0.966 | S. cerevisiae deletion strains, locus YLR221C, strain rsa3, stronger effect = lower value 0.999 | S. cerevisiae deletion strains, locus YLR258W, strain gsy2, stronger effect = lower value 1 | S. cerevisiae deletion strains, locus YLR262C, strain YPT6 (second series), stronger effect = lower value 0.982 | S. cerevisiae deletion strains, locus YLR262C, strain YPT6, stronger effect = lower value 0.964 | S. cerevisiae deletion strains, locus YLR268W, strain sec22, stronger effect = lower value 0.988 | S. cerevisiae deletion strains, locus YLR320W, strain mms22, stronger effect = lower value 0.96 | S. cerevisiae deletion strains, locus YLR330W, strain CHS5, stronger effect = lower value 0.992 | S. cerevisiae deletion strains, locus YLR342W, strain FKS1 (second series), stronger effect = lower value 1.11 | S. cerevisiae deletion strains, locus YLR342W, strain FKS1, stronger effect = lower value 0.976 | S. cerevisiae deletion strains, locus YLR357W, strain rsc2, stronger effect = lower value 0.961 | S. cerevisiae deletion strains, locus YLR370C, strain arc18, stronger effect = lower value 0.982 | S. cerevisiae deletion strains, locus YLR371W, strain rom2, stronger effect = lower value 0.999 | S. cerevisiae deletion strains, locus YLR384C, strain iki3, stronger effect = lower value 0.974 | S. cerevisiae deletion strains, locus YLR418C, strain cdc73, stronger effect = lower value 0.978 | S. cerevisiae deletion strains, locus YML016C, strain PPZ1, stronger effect = lower value 0.986 | S. cerevisiae deletion strains, locus YML032C, strain rad52, stronger effect = lower value 0.962 | S. cerevisiae deletion strains, locus YML120C, strain ndi1, stronger effect = lower value 0.974 | S. cerevisiae deletion strains, locus YML124C, strain tub3, stronger effect = lower value 0.987 | S. cerevisiae deletion strains, locus YMR058W, strain fet3, stronger effect = lower value 0.977 | S. cerevisiae deletion strains, locus YMR078C, strain ctf18, stronger effect = lower value 0.994 | S. cerevisiae deletion strains, locus YMR125W, strain sto1, stronger effect = lower value 0.99 | S. cerevisiae deletion strains, locus YMR129W, stronger effect = lower value 0.992 | S. cerevisiae deletion strains, locus YMR205C, strain PFK2, stronger effect = lower value 0.966 | S. cerevisiae deletion strains, locus YMR223W, strain ubp8, stronger effect = lower value 0.986 | S. cerevisiae deletion strains, locus YMR231W, strain pep5, stronger effect = lower value 0.998 | S. cerevisiae deletion strains, locus YMR263W, strain SAP30, stronger effect = lower value 0.967 | S. cerevisiae deletion strains, locus YMR307W, strain GAS1, stronger effect = lower value 1.04 | S. cerevisiae deletion strains, locus YNL067W, strain RPL9B, stronger effect = lower value 0.945 | S. cerevisiae deletion strains, locus YNL071W, strain lat1, stronger effect = lower value 0.998 | S. cerevisiae deletion strains, locus YNL153C, strain GIM3, stronger effect = lower value 0.932 | S. cerevisiae deletion strains, locus YNL183C, strain NPR1, stronger effect = lower value 0.947 | S. cerevisiae deletion strains, locus YNL209W, strain ssb2, stronger effect = lower value 0.989 | S. cerevisiae deletion strains, locus YNL233W, strain BNI4, stronger effect = lower value 0.97 | S. cerevisiae deletion strains, locus YNL248C, strain rpa49, stronger effect = lower value 0.985 | S. cerevisiae deletion strains, locus YNL250W, strain rad50, stronger effect = lower value 0.968 | S. cerevisiae deletion strains, locus YNL271C, strain bni1, stronger effect = lower value 0.986 | S. cerevisiae deletion strains, locus YNL298W, strain CLA4, stronger effect = lower value 0.982 | S. cerevisiae deletion strains, locus YNL307C, strain MCK1, stronger effect = lower value 0.995 | S. cerevisiae deletion strains, locus YNL322C, strain KRE1 (second series), stronger effect = lower value 0.968 | S. cerevisiae deletion strains, locus YNL322C, strain KRE1, stronger effect = lower value 0.985 | S. cerevisiae deletion strains, locus YNR049C, strain mso1, stronger effect = lower value 0.976 | S. cerevisiae deletion strains, locus YNR052C, strain pop2, stronger effect = lower value 0.987 | S. cerevisiae deletion strains, locus YOL006C, strain TOP1, stronger effect = lower value 0.825 | S. cerevisiae deletion strains, locus YOL012C, strain htz1 0.766 | S. cerevisiae deletion strains, locus YOL147C, strain pex11, stronger effect = lower value 0.993 | S. cerevisiae deletion strains, locus YOR001W, strain rrp6, stronger effect = lower value 1.01 | S. cerevisiae deletion strains, locus YOR061W, strain CKA2, stronger effect = lower value 0.949 | S. cerevisiae deletion strains, locus YOR069W, strain VPS5, stronger effect = lower value 0.992 | S. cerevisiae deletion strains, locus YOR070C, strain gyp1, stronger effect = lower value 0.993 | S. cerevisiae deletion strains, locus YOR080W, strain dia2, stronger effect = lower value 0.975 | S. cerevisiae deletion strains, locus YOR083W, strain WHI5, stronger effect = lower value 0.967 | S. cerevisiae deletion strains, locus YOR106W, strain vam3, stronger effect = lower value 0.952 | S. cerevisiae deletion strains, locus YOR136W, strain idh2, stronger effect = lower value 0.974 | S. cerevisiae deletion strains, locus YOR144C, strain elg1, stronger effect = lower value 0.987 | S. cerevisiae deletion strains, locus YOR184W, strain ser1, stronger effect = lower value 0.985 | S. cerevisiae deletion strains, locus YOR231W, strain MKK1, stronger effect = lower value 0.978 | S. cerevisiae deletion strains, locus YOR265W, strain rbl2, stronger effect = lower value 0.993 | S. cerevisiae deletion strains, locus YOR270C, strain vph1, stronger effect = lower value 0.92 | S. cerevisiae deletion strains, locus YOR290C, strain snf2, stronger effect = lower value 0.985 | S. cerevisiae deletion strains, locus YOR316C, strain cot1, stronger effect = lower value 0.976 | S. cerevisiae deletion strains, locus YPL051W, strain arl3, stronger effect = lower value 0.99 | S. cerevisiae deletion strains, locus YPL055C, strain LGE1, stronger effect = lower value 0.881 | S. cerevisiae deletion strains, locus YPL078C, strain atp4, stronger effect = lower value 0.971 | S. cerevisiae deletion strains, locus YPL106C, strain sse1, stronger effect = lower value 0.955 | S. cerevisiae deletion strains, locus YPL240C, strain hsp82, stronger effect = lower value 1 | S. cerevisiae deletion strains, locus YPL256C, strain CLN2, stronger effect = lower value 0.978 | S. cerevisiae deletion strains, locus YPR119W, strain clb2, stronger effect = lower value 0.983 | S. cerevisiae deletion strains, locus YPR141C, strain kar3, stronger effect = lower value 0.978 | S. cerevisiae deletion strains, locus YPR163C, strain tif3, stronger effect = lower value 0.984 | S. cerevisiae deletion strains, locus YPR167C, strain met16, stronger effect = lower value 0.996 | S. cerevisiae deletion strains, strain wtn01, stronger effect = lower value 0.992 | S. cerevisiae strains, strain wild type, stronger effect = lower value 0.98
